Hits are enriched below; roughly 3.9% of the tested compounds scored in any of these assays.
FBA Mtb inh: inhibitors of M. tuberculosis fructose-bisphosphate aldolase; P9WQA3; purified M. tuberculosis FBA, fluorescence read-out; inhibition, % at 1 µM; hit rate 2.3% among 360,000
Target sequence (P9WQA3 whole entry, looked up): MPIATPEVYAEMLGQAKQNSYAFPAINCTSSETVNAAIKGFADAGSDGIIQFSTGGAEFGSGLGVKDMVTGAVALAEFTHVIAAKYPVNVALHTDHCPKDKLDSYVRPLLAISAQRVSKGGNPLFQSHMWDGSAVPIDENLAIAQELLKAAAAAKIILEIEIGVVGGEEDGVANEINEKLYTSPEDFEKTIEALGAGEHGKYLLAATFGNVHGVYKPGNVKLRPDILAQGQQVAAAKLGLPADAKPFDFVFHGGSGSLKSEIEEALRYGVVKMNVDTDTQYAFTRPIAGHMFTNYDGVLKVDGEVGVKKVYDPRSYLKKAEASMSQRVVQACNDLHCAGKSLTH
GDH-TPI counter-1: inhibits GDH-TPI coupling enzymes, artifact for Mtb FBA screen | GDH-TPI coupled enzyme counterscreen, NADH absorbance | AID 588335 | hit rate 1.2% among 360,000 | inhibition, % at 4.8 µM; in the data active = inhibition above about 30%
3CLpro inhibitor: SARS-CoV 3CLpro protease inhibition; P0C6X7; recombinant SARS-CoV 3CLpro, quenched FRET peptide cleavage; inhibition, % at 6 µM; hit rate 0.14% among 290,000; AID 1706; in the data active = inhibition above about 12%
Vc quorum ag: quorum light induction in luxS cqsA deficient V. cholerae | V. cholerae BH1578 lux reporter, luminescence, 6 h | activation, % at 18.7 µM | hit rate 0.16% among 350,000 | AID 588436; in the data active = activation mostly above about 9.7%, no sharp cut-off
PrPC TRFRET: cell surface PrPC inhibition, primary TR-FRET screen; P04156; TR-FRET read-out; hit rate 0.43% among 370,000; inhibition, % at 13.8 µM; in the data active = inhibition above about 24%
Mtb FBA confirm: confirmation of M. tuberculosis fructose-bisphosphate aldolase inhibitors; shares compounds with FBA Mtb inh; inhibition, % at 1 µM; hit rate 78% among 5,600; purified M. tuberculosis FBA, fluorescence read-out; AID 651616
GDH-TPI counter-2: counter-screen for M. tuberculosis FBA inhibitors: GDH-TPI coupled enzyme inhibition; inhibition, % at 1 µM; hit rate 81% among 5,600; GDH-TPI coupled enzyme counterscreen, fluorescence; shares compounds with FBA Mtb inh; in the data active = inhibition above about 10%
Large screens that a line does not name were inactive (follow-up assays come after a bar, where shown). Cut-off read from the data, not from the text of the source, unless noted: active = inhibition above about 27%; inactive = the rest.

Cc1cccc(NC(=S)NC(NC(=O)c2ccco2)C(Cl)(Cl)Cl)c1 (centres undefined)	FBA Mtb inh 73.9 | Mtb FBA confirm 89.1 | GDH-TPI counter-2 95.2
CCOC(=O)N1CCC(NC(=O)c2cc3cc4cc(OC)ccc4nc3o2)CC1	FBA Mtb inh 86 | Mtb FBA confirm inactive | GDH-TPI counter-2 inactive
CNc1oc(-c2ccco2)nc1C#N	FBA Mtb inh 68 | Mtb FBA confirm 46 | GDH-TPI counter-2 45
CCCn1c(-c2ccc(OC)cc2)nc2c(=O)n(C)c(=O)[nH]c21	FBA Mtb inh 71 | Mtb FBA confirm inactive | GDH-TPI counter-2 inactive
CC(=O)N1CCOc2ccc(S(=O)(=O)N3CCC(C(=O)NCc4ccc(Cl)cc4)CC3)cc21	none (no result: 3CLpro inhibitor)
COc1cc2c(c3ccccc13)CCCC2=O	FBA Mtb inh 110 (no result: 3CLpro inhibitor) | Mtb FBA confirm 116 | GDH-TPI counter-2 91
Clc1ccccc1-c1cccc2nccn12	FBA Mtb inh 35 (no result: 3CLpro inhibitor) | Mtb FBA confirm inactive | GDH-TPI counter-2 inactive
Cc1c(CCC(=O)O)c(=O)oc2cc(OCc3ccccc3Br)ccc12	FBA Mtb inh 61 | Mtb FBA confirm 99 | GDH-TPI counter-2 69
COc1ccccc1-c1cc(C(=O)O)c2c(=O)n(C)c(=O)n(Cc3ccccc3)c2n1	FBA Mtb inh 38 | Mtb FBA confirm inactive | GDH-TPI counter-2 inactive
CCCCn1c(SCC(=O)Nc2cc(C(F)(F)F)cc(C(F)(F)F)c2)nnc1C(CC)N(C)C (centres undefined)	none
O=C(Nc1cccc(C(=O)O)c1)/C(=C\c1ccc2c(c1)OCO2)NC(=O)c1ccccc1	none
O=C(NCc1ccccc1Cl)c1csc([C@@H]2C[C@H](O)[C@@H](CO)O2)n1	none (no result: 3CLpro inhibitor)
O=C(c1ccco1)N1CCN(C(=O)c2cc(=O)[nH]c3ccccc23)CC1	none (no result: 3CLpro inhibitor)
COCC1CCCN(C(=O)c2cc(COc3ccc4ncccc4c3)on2)C1 (centres undefined)	none
Cc1ccccc1C(=O)Nc1ccc(C(=O)N/N=C/c2ccncc2)cc1	none
Cc1ccc(-c2ccc(/C=N/NC(=O)CN3CCCC3)o2)cc1Cl	none (no result: Vc quorum ag)
O=C(NCCCN1CCc2ccccc2C1)Nc1ccc(Br)cc1	none
O=c1cc2c(c(-c3ccccc3)n1Cc1ccccc1)[C@@H](CCO)NC2	none (no result: 3CLpro inhibitor)
CS(=O)(=O)Nc1ccccc1-c1cccc2nccn12	FBA Mtb inh 40 (no result: 3CLpro inhibitor) | Mtb FBA confirm 58 | GDH-TPI counter-2 39
O=C(N/N=C/c1ccncc1)c1cc2ccccc2cc1O	none
O=C(CCC(=O)N(CC(=O)NC1CCCC1)Cc1cccs1)Nc1nccs1	none
CC1CN(CCc2ccccc2)c2nc3c(c(=O)n(CC(N)=O)c(=O)n3C)n2C1 (centres undefined)	none
COc1cc2oc(=O)c(CC(=O)N3C[C@H]4C[C@@H](C3)c3cccc(=O)n3C4)c(C)c2cc1Cl	FBA Mtb inh 44.9 (no result: 3CLpro inhibitor) | Mtb FBA confirm 35.0 | GDH-TPI counter-2 28.3
COc1ccc(CCNC(=O)c2cc3c(=O)n4ccccc4nc3n(CCN3CCOCC3)c2=N)cc1	none
COc1ccc(-n2c3c(cc(C(=O)N4CCCCC4)c2=O)C(=O)CC(C)(C)C3)cc1	none (no result: Vc quorum ag)
Cc1nc(N2CCC(C)CC2)c2c(C)c(C(=O)Nc3cccc(C(F)(F)F)c3)sc2n1	none
N=c1oc2ccc3ccccc3c2cc1-c1nc(-c2ccccc2)cs1	none
COC(CNC(=O)CN1CCN(Cc2ccccc2F)C1=O)OC	none
CCOc1ccccc1NC(=O)CCC(=O)Nc1ccc2nc(N3CCN(C)CC3)cc(C)c2c1	FBA Mtb inh 31 | Mtb FBA confirm 130 | GDH-TPI counter-2 122
N=c1c(C(=O)NC2CCCCC2)cc2c(=O)n3ccccc3nc2n1Cc1ccc(F)cc1	FBA Mtb inh 40 | Mtb FBA confirm 70 | GDH-TPI counter-2 51
CC1(C)OC(c2ccccc2)=C/C(=C/C=Nc2ccccc2)O1	none (no result: Vc quorum ag)
CCN(C(=S)NC(=O)c1ccco1)c1cccc2ccccc12	FBA Mtb inh 29 (no result: 3CLpro inhibitor) | Mtb FBA confirm 92 | GDH-TPI counter-2 73
COc1ccc(-c2ccc3c(c2)S(=O)(=O)c2cccc(C(=O)NCCOc4ccccc4)c2C3=O)cc1OC	FBA Mtb inh 52 (no result: 3CLpro inhibitor, PrPC TRFRET) | Mtb FBA confirm 39 | GDH-TPI counter-2 29
CC(=O)c1c(C)[nH]c(C(=O)COc2ccc3ccc(=O)oc3c2)c1C	FBA Mtb inh 50 (no result: 3CLpro inhibitor) | Mtb FBA confirm 92 | GDH-TPI counter-2 51
